# Source: ChEMBL document CHEMBL3988442, “University of Dundee, Small-Polar-MMV Screening Library” (2021)
# For some of these results: Measured potencies and affinities stand elsewhere.
# How the values were obtained:
# Design in all cases: scale not given: direction of the effect not stated beside the values
# [1] = biological target: Protein translocase subunit SecA (Escherichia coli (strain K12)) (UniProt P10408); experiment: Assay to Identify E. coli SecA ATPase Inhibitors; type: functional; settings: 30 µM
# Chain of Protein translocase subunit SecA (Escherichia coli (strain K12)) (P10408 whole entry): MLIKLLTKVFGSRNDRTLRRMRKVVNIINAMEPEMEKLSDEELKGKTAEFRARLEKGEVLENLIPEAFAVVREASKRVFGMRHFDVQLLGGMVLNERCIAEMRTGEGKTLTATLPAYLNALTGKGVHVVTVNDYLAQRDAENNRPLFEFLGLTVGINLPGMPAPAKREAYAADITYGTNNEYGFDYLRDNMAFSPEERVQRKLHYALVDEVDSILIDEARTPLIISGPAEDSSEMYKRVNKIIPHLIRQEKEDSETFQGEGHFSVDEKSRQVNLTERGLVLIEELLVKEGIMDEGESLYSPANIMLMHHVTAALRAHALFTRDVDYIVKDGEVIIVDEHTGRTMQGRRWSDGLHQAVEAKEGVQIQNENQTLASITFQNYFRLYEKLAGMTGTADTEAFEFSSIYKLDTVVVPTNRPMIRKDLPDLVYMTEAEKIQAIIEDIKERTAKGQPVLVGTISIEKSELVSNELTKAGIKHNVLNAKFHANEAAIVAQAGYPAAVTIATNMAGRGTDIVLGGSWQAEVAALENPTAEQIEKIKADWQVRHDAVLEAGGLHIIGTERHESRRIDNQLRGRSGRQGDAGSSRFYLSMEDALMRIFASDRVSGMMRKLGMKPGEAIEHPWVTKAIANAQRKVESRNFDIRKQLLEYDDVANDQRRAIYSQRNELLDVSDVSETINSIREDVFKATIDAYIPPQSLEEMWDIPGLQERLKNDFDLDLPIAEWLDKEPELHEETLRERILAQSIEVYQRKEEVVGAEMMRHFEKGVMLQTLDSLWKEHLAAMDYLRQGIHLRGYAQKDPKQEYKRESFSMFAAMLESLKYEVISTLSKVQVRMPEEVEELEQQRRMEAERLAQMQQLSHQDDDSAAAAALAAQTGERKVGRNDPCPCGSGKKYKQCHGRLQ
# [2] = biological target: T1, Ubiquitin-activating enzyme e1, putative (Leishmania donovani (strain BPK282A1)) (UniProt E9BSI1); experiment: Leishmania donovani Ubiquitin Activating Enzyme (LdE1); type: functional; settings: 30 µM
# T1 sequence (whole entry): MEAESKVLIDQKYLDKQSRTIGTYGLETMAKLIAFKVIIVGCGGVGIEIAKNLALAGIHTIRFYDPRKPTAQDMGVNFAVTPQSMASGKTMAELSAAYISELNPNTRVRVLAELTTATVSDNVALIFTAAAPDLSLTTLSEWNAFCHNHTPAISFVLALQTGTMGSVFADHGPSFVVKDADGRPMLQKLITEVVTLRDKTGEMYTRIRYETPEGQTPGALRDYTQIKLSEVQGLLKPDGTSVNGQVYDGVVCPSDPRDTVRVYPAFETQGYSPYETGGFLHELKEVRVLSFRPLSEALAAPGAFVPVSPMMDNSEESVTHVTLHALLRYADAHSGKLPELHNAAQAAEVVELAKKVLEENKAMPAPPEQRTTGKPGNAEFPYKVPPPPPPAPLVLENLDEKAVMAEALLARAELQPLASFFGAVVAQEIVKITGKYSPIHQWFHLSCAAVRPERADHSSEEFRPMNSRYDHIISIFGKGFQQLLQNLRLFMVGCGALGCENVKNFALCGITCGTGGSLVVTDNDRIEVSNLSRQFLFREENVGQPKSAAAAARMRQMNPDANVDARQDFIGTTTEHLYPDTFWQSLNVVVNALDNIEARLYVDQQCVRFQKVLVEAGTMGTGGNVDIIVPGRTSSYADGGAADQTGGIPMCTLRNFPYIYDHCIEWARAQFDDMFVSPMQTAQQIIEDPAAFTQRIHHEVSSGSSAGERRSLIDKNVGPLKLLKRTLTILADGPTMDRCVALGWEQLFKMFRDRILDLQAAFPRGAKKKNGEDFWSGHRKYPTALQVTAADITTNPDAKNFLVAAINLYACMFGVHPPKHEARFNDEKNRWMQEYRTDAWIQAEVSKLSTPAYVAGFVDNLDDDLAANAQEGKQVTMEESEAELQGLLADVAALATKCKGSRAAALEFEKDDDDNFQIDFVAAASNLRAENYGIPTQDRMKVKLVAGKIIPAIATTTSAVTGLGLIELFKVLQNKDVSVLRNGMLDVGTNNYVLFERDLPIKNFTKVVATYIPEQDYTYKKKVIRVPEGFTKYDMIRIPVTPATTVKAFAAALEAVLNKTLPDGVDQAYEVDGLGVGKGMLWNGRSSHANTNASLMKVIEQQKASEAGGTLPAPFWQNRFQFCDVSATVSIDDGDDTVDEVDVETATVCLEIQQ
# [3] = biological target: AMP-activated protein kinase, AMPK (Homo sapiens) (UniProt P54646+O43741+P54619+Q9UGJ0+Q9Y478+Q13131+Q9UGI9); experiment: AMP-dependent Kinase enzyme assay. An in vitro enzyme assay that detects ADP turnover that is directly proportional to AMPK activity. This uses naive AMPK that is activated during the assay with MK-8722; type: functional; settings: 30 µM
# [4] = biological target: Sialic acid-binding Ig-like lectin 9 (Homo sapiens) (UniProt Q9Y336); experiment: Hs-Siglec9 ALPHAscreen SOP 20170721; settings: 10 µM
# Chain of Sialic acid-binding Ig-like lectin 9 (Homo sapiens) (Q9Y336 whole entry): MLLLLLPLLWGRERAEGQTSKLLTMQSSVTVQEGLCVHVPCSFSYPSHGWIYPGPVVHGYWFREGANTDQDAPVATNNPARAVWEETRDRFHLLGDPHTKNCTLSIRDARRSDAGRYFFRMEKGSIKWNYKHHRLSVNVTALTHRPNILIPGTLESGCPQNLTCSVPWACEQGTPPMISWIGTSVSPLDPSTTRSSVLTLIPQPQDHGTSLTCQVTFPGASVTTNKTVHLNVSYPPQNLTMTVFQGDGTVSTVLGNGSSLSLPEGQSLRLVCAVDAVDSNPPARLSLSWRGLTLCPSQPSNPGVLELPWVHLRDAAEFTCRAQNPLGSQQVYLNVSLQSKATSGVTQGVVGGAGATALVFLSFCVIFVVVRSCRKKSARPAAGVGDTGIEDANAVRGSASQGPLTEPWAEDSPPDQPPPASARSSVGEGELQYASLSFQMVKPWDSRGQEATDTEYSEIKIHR
# Trypanosoma cruzi = experiment: Trypanosoma cruzi phosphomannomutase and mannose-1-phosphate guanylyltransferase assay; type: functional; settings: 10 µM
# [5] = biological target: T2, Arginase-2, mitochondrial (Homo sapiens) (UniProt P78540); experiment: in vitro enzyme assay to detect the production of urea directly proportional to the activity of Arginase II; type: functional; settings: 33.3 µM; note: in the data most compounds retested in dose-response had high values
# T2 sequence (whole entry): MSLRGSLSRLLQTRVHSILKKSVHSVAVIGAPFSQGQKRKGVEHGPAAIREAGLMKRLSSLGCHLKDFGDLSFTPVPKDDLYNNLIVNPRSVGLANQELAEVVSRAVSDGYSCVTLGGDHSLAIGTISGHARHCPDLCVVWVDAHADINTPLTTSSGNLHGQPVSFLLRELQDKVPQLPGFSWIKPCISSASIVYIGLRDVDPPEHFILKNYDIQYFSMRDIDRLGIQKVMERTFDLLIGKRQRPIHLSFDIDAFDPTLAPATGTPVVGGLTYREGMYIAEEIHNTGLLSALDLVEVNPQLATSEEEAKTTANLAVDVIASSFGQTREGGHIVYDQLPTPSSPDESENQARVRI
# [6] = biological target: T3, Proteasome subunit beta (Trypanosoma cruzi) (UniProt O96673); experiment: Trypanosoma cruzi proteasome chymotrypsin-like activity (TcProtChymo) assay.; note: in the data most compounds retested in dose-response had high values; type: functional; settings: 9.37 µM
# T3 sequence (whole entry): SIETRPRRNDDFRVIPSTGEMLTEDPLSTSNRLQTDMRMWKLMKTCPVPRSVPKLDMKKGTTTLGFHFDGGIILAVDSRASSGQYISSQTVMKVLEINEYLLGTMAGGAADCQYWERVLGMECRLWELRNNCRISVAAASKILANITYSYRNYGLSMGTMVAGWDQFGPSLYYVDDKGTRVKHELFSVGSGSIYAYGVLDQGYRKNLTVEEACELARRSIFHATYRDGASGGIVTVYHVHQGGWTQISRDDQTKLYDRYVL
# Homo sapiens = species: Homo sapiens; experiment: To identify inhibition of the IFN signalling (Jak-Stat) pathway via expression of an eGFP reporter gene under the control of an IFN-stimulated response element (ISRE) containing MxA promoter.; type: functional; settings: 30 µM
# [7] = biological target: T4, Tyrosyl-tRNA synthetase, putative (Trypanosoma cruzi (strain CL Brener)) (UniProt Q4DSP6); experiment: Trypanosoma cruzi tyrosyl tRNA synthetase (TcYRS) _High Tyrosine SOP; type: functional; settings: 30 µM; note: in the data most compounds retested in dose-response had high values
# T4 sequence (whole entry): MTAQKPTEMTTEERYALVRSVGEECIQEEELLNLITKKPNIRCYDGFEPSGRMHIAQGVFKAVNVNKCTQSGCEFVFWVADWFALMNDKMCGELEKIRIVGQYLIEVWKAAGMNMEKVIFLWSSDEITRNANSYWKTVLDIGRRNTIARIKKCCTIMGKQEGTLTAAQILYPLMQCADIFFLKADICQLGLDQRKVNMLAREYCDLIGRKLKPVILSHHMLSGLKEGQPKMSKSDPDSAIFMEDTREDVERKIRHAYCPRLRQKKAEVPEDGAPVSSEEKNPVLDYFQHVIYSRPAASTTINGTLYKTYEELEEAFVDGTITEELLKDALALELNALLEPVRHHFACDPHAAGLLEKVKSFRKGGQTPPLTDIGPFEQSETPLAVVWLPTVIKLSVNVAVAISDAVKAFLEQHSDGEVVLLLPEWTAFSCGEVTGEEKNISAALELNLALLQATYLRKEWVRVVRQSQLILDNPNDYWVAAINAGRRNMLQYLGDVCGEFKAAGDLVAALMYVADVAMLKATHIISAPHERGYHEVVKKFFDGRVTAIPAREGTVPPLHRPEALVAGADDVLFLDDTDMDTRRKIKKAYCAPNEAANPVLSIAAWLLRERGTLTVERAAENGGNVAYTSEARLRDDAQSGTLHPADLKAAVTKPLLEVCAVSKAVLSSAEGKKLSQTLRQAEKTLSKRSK
# [8] = biological target: T4, Tyrosyl-tRNA synthetase, putative (Trypanosoma cruzi (strain CL Brener)); experiment: Trypanosoma cruzi tyrosyl tRNA synthetase (TcYRS) SOP; type: functional; settings: 30 µM
# [9] = biological target: Chromo domain-containing protein 1 (Saccharomyces cerevisiae (strain ATCC 204508 / S288c) (Baker's yeast)) (UniProt P32657); experiment: ScCHD-1 Enzyme Inhibition Assay; type: functional; settings: 30 µM; note: in the data most compounds retested in dose-response had high values
# Chain of Chromo domain-containing protein 1 (Saccharomyces cerevisiae (strain ATCC 204508 / S288c) (Baker's yeast)) (P32657 whole entry, the tested form may be a part): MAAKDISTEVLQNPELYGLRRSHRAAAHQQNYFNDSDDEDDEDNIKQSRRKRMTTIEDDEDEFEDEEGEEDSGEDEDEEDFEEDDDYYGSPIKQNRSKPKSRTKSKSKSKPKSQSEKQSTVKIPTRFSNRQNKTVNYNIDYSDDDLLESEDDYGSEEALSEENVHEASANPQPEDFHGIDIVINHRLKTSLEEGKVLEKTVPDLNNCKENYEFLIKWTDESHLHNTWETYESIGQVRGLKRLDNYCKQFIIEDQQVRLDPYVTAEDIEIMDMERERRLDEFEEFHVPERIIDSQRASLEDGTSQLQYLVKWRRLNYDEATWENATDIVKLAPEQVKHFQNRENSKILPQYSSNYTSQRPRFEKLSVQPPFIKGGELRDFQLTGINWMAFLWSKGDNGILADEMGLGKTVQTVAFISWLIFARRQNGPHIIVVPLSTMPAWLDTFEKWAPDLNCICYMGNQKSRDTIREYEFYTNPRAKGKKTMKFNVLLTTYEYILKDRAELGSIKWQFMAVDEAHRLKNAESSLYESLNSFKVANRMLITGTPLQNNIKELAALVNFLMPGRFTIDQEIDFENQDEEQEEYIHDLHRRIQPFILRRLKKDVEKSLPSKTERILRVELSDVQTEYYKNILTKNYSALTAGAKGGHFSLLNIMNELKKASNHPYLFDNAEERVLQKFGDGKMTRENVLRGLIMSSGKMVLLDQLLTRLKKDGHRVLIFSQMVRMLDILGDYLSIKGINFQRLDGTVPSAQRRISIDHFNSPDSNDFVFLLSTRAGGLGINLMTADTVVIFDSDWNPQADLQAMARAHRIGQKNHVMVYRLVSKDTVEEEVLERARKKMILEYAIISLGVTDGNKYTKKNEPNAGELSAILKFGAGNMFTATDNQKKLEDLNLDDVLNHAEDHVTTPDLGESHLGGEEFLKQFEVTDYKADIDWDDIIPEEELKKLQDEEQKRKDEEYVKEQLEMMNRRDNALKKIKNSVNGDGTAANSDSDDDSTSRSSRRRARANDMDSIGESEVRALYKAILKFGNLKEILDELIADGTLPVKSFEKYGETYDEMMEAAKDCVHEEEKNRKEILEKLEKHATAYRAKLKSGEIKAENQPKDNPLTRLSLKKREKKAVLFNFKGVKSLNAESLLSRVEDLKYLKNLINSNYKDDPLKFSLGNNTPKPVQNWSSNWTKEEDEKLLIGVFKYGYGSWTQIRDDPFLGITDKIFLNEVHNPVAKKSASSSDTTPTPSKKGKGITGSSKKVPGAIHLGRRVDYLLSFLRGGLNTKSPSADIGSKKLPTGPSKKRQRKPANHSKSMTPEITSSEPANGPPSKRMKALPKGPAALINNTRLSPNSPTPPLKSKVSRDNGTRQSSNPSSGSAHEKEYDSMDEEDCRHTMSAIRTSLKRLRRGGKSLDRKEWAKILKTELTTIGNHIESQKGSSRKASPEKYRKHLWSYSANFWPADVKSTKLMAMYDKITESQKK
SMILES,Percent Effect [1],Percent Effect [2],Percent Effect [3],Percent Effect [4],Percent Effect (Trypanosoma cruzi),Percent Effect [5],Percent Effect [6],Percent Effect (Homo sapiens),Percent Effect [7],Percent Effect [8],Percent Effect [9]
O=C1CO[C@@H]2CN(CC3CCOCC3)C[C@H]2N1CC1CC1,-3.37%,10.8%,5.33%,-0.714%,-5.18%,5.41%,20.1%,10.6%,5.41%,17.9%,3.58%
CC(=O)c1ccccc1C(=O)NCC1(CO)CC1,-0.313%,10.8%,-5.63%,7.79%,1.16%,-4.29%,3.79%,21.2%,4.76%,-4.88%,-0.424%
Cc1cc(C)n(CC(=O)N2CCC(c3nc(C)no3)CC2)n1,-2.79%,9.72%,3.9%,-0.831%,2.43%,3.09%,9.3%,-22.2%,3.16%,5.13%,-4.51%
COC(=O)CN1CC(c2nc(Cc3ccccc3)no2)C1,-5.1%,13.7%,-3.81%,14.3%,2.35%,2.27%,11.9%,12.4%,8.6%,15%,-6.9%
COc1c(C2CCCN2C(=O)c2cc(Cl)c[nH]2)c(C)nn1C (configuration not stated),-5.79%,5.41%,4.66%,-0.555%,-0.781%,2.08%,4.31%,-1.4%,9.9%,-3.66%,-3.93%
O=C1CC[C@H]2CN(Cc3ccc(Cl)s3)CC[C@H]2N1CCc1c[nH]cn1,-2.35%,5.48%,2.32%,10.8%,4.37%,-1.6%,11.9%,34.2%,3.12%,8.64%,-0.239%
COc1cccc(COCC(=O)N2CCN(CC(C)(C)O)CC2)c1,1.47%,-5.26%,7.35%,8.14%,-3.76%,6.51%,-0.167%,21%,1.47%,-2.44%,-5.7%
CNC(=O)[C@H]1C[C@@H]2CN(S(=O)(=O)c3ccccc3)C[C@@H]2N1C(C)=O,-5.14%,7.79%,3.54%,8.79%,8.95%,1.38%,8.32%,18.1%,5.38%,11.1%,1.18%
Cc1nc(C)n(CC2CCCN(CCOc3cccc(C#N)c3)C2)n1 (configuration not stated),1.74%,21.6%,7.7%,4.91%,-8.4%,24.9%,11.2%,17.4%,0.493%,-1.24%,-4.16%
NS(=O)(=O)CCNC(=O)c1ccc(-c2ccc(F)cc2)cc1F,-4.5%,5.2%,1.86%,3.08%,-1.08%,8.28%,24.5%,19.2%,-10.8%,1.24%,-1.11%
COc1cccc(N2CCN(CC(O)c3cc(C)ccc3C)CC2)c1 (configuration not stated),-1.87%,10.5%,-6.71%,-9.14%,-8.67%,2.37%,18.5%,-5.38%,7.45%,7.79%,-5.09%
CC(C(=O)N1CCCN(c2ccc(C#N)cc2)CC1)n1ccnc1 (configuration not stated),-5.97%,15.8%,-5.83%,-1.34%,3.01%,6.13%,8.52%,-7.67%,8.33%,19.5%,-17.9%
Cn1ccnc1CN1CCN(CC(O)c2cccc(F)c2)CC1 (configuration not stated),-1.52%,18.2%,-1.07%,4.38%,-0.49%,-1.9%,15.4%,-1.78%,6.67%,18.8%,-11.3%
CCC(=O)N1CCC(c2nc3ccc(NC(C)C)cn3n2)CC1,-5.82%,-5.41%,-88.4%,0.275%,-1.56%,-0.833%,1.44%,-2.11%,1.98%,1.22%,-4.18%
O=C(CS(=O)(=O)c1ccccc1Cl)NC1CCCCNC1=O (configuration not stated),-6.72%,13%,-4.35%,4.43%,2.43%,-1.78%,6.93%,-3.42%,2.91%,14.6%,-2.31%
COc1c(C2CCCN2C(=O)c2cccc(C(N)=O)c2)c(C)nn1C (configuration not stated),-6.26%,10.4%,7.89%,-11.9%,-5.19%,-2.32%,3.96%,17.6%,0%,2.35%,-17.8%
CCNc1cc2c(nn1)CCN(C(=O)c1cccc3c1OCCO3)C2,-5.14%,7.79%,-15.3%,14.1%,5.99%,-6.76%,15.4%,1.1%,5.83%,14.6%,-10.8%
